Measured values reported in PubChem BioAssay AID1159580 (chemical genetic matrix, 2015).
Among all 5,500 compounds or so, about 2,000 (36%) were called active. Not shown: some 18% with an inconclusive outcome. No stated cut-off is given here; in the data, active means normalized growth mostly below about 0.91 (no sharp cut-off); inconclusive means no clear call, values can overlap the other calls; inactive means mostly above about 0.92. This is one part of the list.

Experiment: chemical genetic growth profiling, strain panel (AID 1159580);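 further: tested at 20 µM; growth read once vehicle control cultures reached saturation at 30 °C; 1 = growth at the plate median or of vehicle wells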
Conditions: growth OD

Measured: normalized growth

Cc1cc(O)c(C)c2c1C(=O)Oc1c(C)c(O)c(C(=O)O)c(C)c1O2
inactive: S. cerevisiae deletion strains, locus YAL013W, strain DEP1, stronger effect = lower value 0.997 | S. cerevisiae deletion strains, locus YBR021W, strain FUR4, stronger effect = lower value 0.966 | S. cerevisiae deletion strains, locus YBR229C, strain ROT2, stronger effect = lower value 0.993 | S. cerevisiae deletion strains, locus YCL029C, strain bik1, stronger effect = lower value 0.973 | S. cerevisiae deletion strains, locus YDL035C, strain GPR1, stronger effect = lower value 0.998 | S. cerevisiae deletion strains, locus YDL074C, strain BRE1, stronger effect = lower value 1 | S. cerevisiae deletion strains, locus YDL101C, strain DUN1, stronger effect = lower value 0.988 | S. cerevisiae deletion strains, locus YDL134C, strain PPH21, stronger effect = lower value 0.98 | S. cerevisiae deletion strains, locus YDL185W, strain tfp1, stronger effect = lower value 0.989 | S. cerevisiae deletion strains, locus YDL192W, strain arf1, stronger effect = lower value 0.983 | S. cerevisiae deletion strains, locus YDR101C, strain arx1, stronger effect = lower value 0.974 | S. cerevisiae deletion strains, locus YDR150W, strain NUM1, stronger effect = lower value 0.999 | S. cerevisiae deletion strains, locus YDR162C, strain NBP2, stronger effect = lower value 1.02 | S. cerevisiae deletion strains, locus YDR318W, strain mcm21, stronger effect = lower value 0.971 | S. cerevisiae deletion strains, locus YDR388W, stronger effect = lower value 0.98 | S. cerevisiae deletion strains, locus YDR502C, strain sam2, stronger effect = lower value 0.982 | S. cerevisiae deletion strains, locus YEL061C, strain CIN8, stronger effect = lower value 1 | S. cerevisiae deletion strains, locus YER110C, stronger effect = lower value 0.978 | S. cerevisiae deletion strains, locus YER155C, strain BEM2, stronger effect = lower value 0.991 | S. cerevisiae deletion strains, locus YER167W, strain BCK2, stronger effect = lower value 0.994 | S. cerevisiae deletion strains, locus YGL078C, strain dbp3, stronger effect = lower value 0.968 | S. cerevisiae deletion strains, locus YGL086W, strain mad1, stronger effect = lower value 0.977 | S. cerevisiae deletion strains, locus YGL248W, strain PDE1, stronger effect = lower value 0.989 | S. cerevisiae deletion strains, locus YGR078C, strain PAC10, stronger effect = lower value 1.01 | S. cerevisiae deletion strains, locus YGR135W, strain pre9, stronger effect = lower value 1 | S. cerevisiae deletion strains, locus YGR229C, strain SMI1, stronger effect = lower value 1.01 | S. cerevisiae deletion strains, locus YGR252W, strain gcn5, stronger effect = lower value 0.961 | S. cerevisiae deletion strains, locus YHR030C, strain SLT2, stronger effect = lower value 0.989 | S. cerevisiae deletion strains, locus YHR079C, strain IRE1 (second series), stronger effect = lower value 0.982 | S. cerevisiae deletion strains, locus YHR094C, strain hxt1, stronger effect = lower value 0.979 | S. cerevisiae deletion strains, locus YHR129C, strain ARP1, stronger effect = lower value 0.997 | S. cerevisiae deletion strains, locus YHR200W, strain rpn10, stronger effect = lower value 0.978 | S. cerevisiae deletion strains, locus YIL066C, strain RNR3, stronger effect = lower value 0.988 | S. cerevisiae deletion strains, locus YIL073C, strain SPO22, stronger effect = lower value 0.999 | S. cerevisiae deletion strains, locus YIL125W, strain kgd1, stronger effect = lower value 0.983 | S. cerevisiae deletion strains, locus YIR030C, strain dcg1, stronger effect = lower value 0.991 | S. cerevisiae deletion strains, locus YJL095W, strain BCK1, stronger effect = lower value 1.01 | S. cerevisiae deletion strains, locus YJL134W, strain LCB3, stronger effect = lower value 0.989 | S. cerevisiae deletion strains, locus YJL168C, strain set2, stronger effect = lower value 0.974 | S. cerevisiae deletion strains, locus YJL187C, strain SWE1 (second series), stronger effect = lower value 0.988 | S. cerevisiae deletion strains, locus YJR043C, strain POL32, stronger effect = lower value 1.01 | S. cerevisiae deletion strains, locus YJR075W, strain HOC1, stronger effect = lower value 1.01 | S. cerevisiae deletion strains, locus YKL009W, strain mrt4, stronger effect = lower value 0.964 | S. cerevisiae deletion strains, locus YKL068W, stronger effect = lower value 0.985 | S. cerevisiae deletion strains, locus YKL085W, strain MDH1 (second series), stronger effect = lower value 0.992 | S. cerevisiae deletion strains, locus YKL085W, strain MDH1, stronger effect = lower value 0.992 | S. cerevisiae deletion strains, locus YKL190W, strain CNB1, stronger effect = lower value 1 | S. cerevisiae deletion strains, locus YKR001C, strain vps1, stronger effect = lower value 0.982 | S. cerevisiae deletion strains, locus YLR039C, strain RIC1, stronger effect = lower value 1.01 | S. cerevisiae deletion strains, locus YLR058C, strain SHM2, stronger effect = lower value 0.997 | S. cerevisiae deletion strains, locus YLR102C, strain apc9, stronger effect = lower value 0.988 | S. cerevisiae deletion strains, locus YLR262C, strain YPT6, stronger effect = lower value 1 | S. cerevisiae deletion strains, locus YLR268W, strain sec22, stronger effect = lower value 0.99 | S. cerevisiae deletion strains, locus YLR330W, strain CHS5, stronger effect = lower value 0.998 | S. cerevisiae deletion strains, locus YLR342W, strain FKS1 (second series), stronger effect = lower value 0.983 | S. cerevisiae deletion strains, locus YLR371W, strain rom2, stronger effect = lower value 0.976 | S. cerevisiae deletion strains, locus YLR418C, strain cdc73, stronger effect = lower value 0.974 | S. cerevisiae deletion strains, locus YML016C, strain PPZ1, stronger effect = lower value 0.99 | S. cerevisiae deletion strains, locus YML032C, strain rad52, stronger effect = lower value 0.965 | S. cerevisiae deletion strains, locus YML124C, strain tub3, stronger effect = lower value 0.991 | S. cerevisiae deletion strains, locus YMR078C, strain ctf18, stronger effect = lower value 0.973 | S. cerevisiae deletion strains, locus YMR223W, strain ubp8, stronger effect = lower value 0.966 | S. cerevisiae deletion strains, locus YMR263W, strain SAP30, stronger effect = lower value 1 | S. cerevisiae deletion strains, locus YMR307W, strain GAS1, stronger effect = lower value 0.976 | S. cerevisiae deletion strains, locus YNL067W, strain RPL9B, stronger effect = lower value 1 | S. cerevisiae deletion strains, locus YNL128W, strain TEP1, stronger effect = lower value 0.998 | S. cerevisiae deletion strains, locus YNL153C, strain GIM3, stronger effect = lower value 1 | S. cerevisiae deletion strains, locus YNL233W, strain BNI4, stronger effect = lower value 0.997 | S. cerevisiae deletion strains, locus YNL250W, strain rad50, stronger effect = lower value 0.972 | S. cerevisiae deletion strains, locus YNL271C, strain bni1, stronger effect = lower value 0.966 | S. cerevisiae deletion strains, locus YNL298W, strain CLA4, stronger effect = lower value 0.967 | S. cerevisiae deletion strains, locus YNL307C, strain MCK1, stronger effect = lower value 0.972 | S. cerevisiae deletion strains, locus YNL322C, strain KRE1, stronger effect = lower value 1 | S. cerevisiae deletion strains, locus YNR052C, strain pop2, stronger effect = lower value 0.967 | S. cerevisiae deletion strains, locus YOL006C, strain TOP1, stronger effect = lower value 0.986 | S. cerevisiae deletion strains, locus YOL012C, strain htz1 0.731 | S. cerevisiae deletion strains, locus YOL147C, strain pex11, stronger effect = lower value 0.988 | S. cerevisiae deletion strains, locus YOR061W, strain CKA2, stronger effect = lower value 0.99 | S. cerevisiae deletion strains, locus YOR069W, strain VPS5, stronger effect = lower value 0.99 | S. cerevisiae deletion strains, locus YOR136W, strain idh2, stronger effect = lower value 0.979 | S. cerevisiae deletion strains, locus YOR144C, strain elg1, stronger effect = lower value 0.985 | S. cerevisiae deletion strains, locus YOR184W, strain ser1, stronger effect = lower value 0.942 | S. cerevisiae deletion strains, locus YOR316C, strain cot1, stronger effect = lower value 0.977 | S. cerevisiae deletion strains, locus YPL055C, strain LGE1, stronger effect = lower value 1.04 | S. cerevisiae deletion strains, locus YPL241C, strain CIN2, stronger effect = lower value 0.972 | S. cerevisiae deletion strains, locus YPR119W, strain clb2, stronger effect = lower value 0.979 | S. cerevisiae deletion strains, locus YPR141C, strain kar3, stronger effect = lower value 0.972 | S. cerevisiae deletion strains, locus YPR163C, strain tif3, stronger effect = lower value 0.983 | S. cerevisiae deletion strains, locus YPR167C, strain met16, stronger effect = lower value 0.985 | S. cerevisiae deletion strains, strain wtn01, stronger effect = lower value 0.98 | S. cerevisiae strains, strain wild type, stronger effect = lower value 1
